Experimental findings from PubChem BioAssay (NCATS) are described below.

Results filed as inconclusive are left out. Active and inactive are the calls of the source. Calls follow the shape of the dose curve; as a rule, active = well fitted cell-killing curve with a large enough effect; inconclusive = small, poorly fitted or top-dose-only effect; inactive = flat fitted curve, though single readings scatter.
Potency is read from the fitted curve at half-maximal effect.

A short description of this assay: qHTS of pediatric cancer cell lines to identify multiple opportunities for drug repurposing: Primary screen for BT-37 cells (AID 1347094). The following applies: BT-37 viability, CellTiter-Glo luminescence, 48 h; series mostly up to 57.3 µM; activity change, negative = cytotoxic: at the top concentration. From the text:
Drug repurposing or repositioning has been offered as a strategy for drug development in oncology programs. This approach has special potential for childhood cancers and other rare or orphan diseases, where the expected return on new drug development has been a disincentive to pharmaceuticals. […] In this project we exploit the poly-pharmacology of drugs to discover new indications via phenotypic screening of a panel of 19 well-characterized cell lines derived from solid tumors seen in children and adolescents. The goal is to identify approved drugs with previously unrecognized anticancer properties that has the potential to reveal new mechanisms and biological processes involved in carcinogenesis or drug resistance. We employed a titration-based paradigm (quantitative high-throughput screening or qHTS), where all compounds were tested at multiple concentrations for their effect on cell viability. Concentration-response curves (CRCs) were derived directly from the primary screen, and both potency and efficacy values were used to identify compounds with robust bioactivity profiles. We screened the NIH Chemical Genomics Center (NCGC) Pharmaceutical Collection (NPC) and Mechanism Interrogation Plate (MIPE) small molecule collections of approved and investigational compounds against these cell lines; and measured metabolically active cells after 48 hours of compound treatment as a proxy for cell viability. […] Assay Submitter: Nathalia J. Martinez, National Center for Advancing Translational Sciences, National Institutes of Health, Rockville, MD, USA; email: natalia.martinez@nih.gov Shen, M et al. Quantitative high-throughput phenotypic screening of pediatric cancer cell lines identifies multiple opportunities for drug repurposing. Oncotarget 2017 Dec 19;9(4):4758-4772. PMID 29435139.
The cells were obtained from University of North Carolina (UNC), Pediatric Preclinical Testing Program (PPT), and Coriell Institute (CI). qHTS cell viability assay: Cells were assayed in growth media at a density of 500-1,000 cells/well. Five microliters of cells were dispensed into 1,536-well, white, solid-bottom, TC-treated plates (Greiner Bio One) using a multidrop dispenser and incubated at 37 degrees C, 5% CO2, under a humidified atmosphere for 5 hours. Twenty-three nanoliters of compounds and controls (neutral control DMSO or positive control bortezomib at final concentration of 2.3 µM) were subsequently transferred by Kalypsys pintool. For primary screens, the MIPE collection was tested at 11-point dilutions (final concentrations range from 0.78 nM to 46 µM) and the NPC collection at 8-point dilutions (final concentrations range from 0.59 nM to 46 µM). Compounds tested in follow-up screens were assayed at 11-point dilutions. Cells were incubated for 48 hours, followed by addition of 3 µL of CellTiter-Glo (Promega). After a 15 min incubation at room temperature, samples were analyzed for luminescence intensity using a ViewLux High-throughput CCD imager equipped with clear filters.
For the molecule `CN[C@@H]1Cc2cccc3[nH]c(=O)n(c23)C1`, the “activity change, negative = cytotoxic” value is 3.26% (inactive).

Turning to `Nc1c(Cl)c(Cl)c(Cl)c(Cl)c1Cl`, the “activity change, negative = cytotoxic” value was 12.3% [at 116 µM] (inactive). As for `CCNC(=O)C[C@@H]1N=C(c2ccc(Cl)cc2)c2cc(OC)ccc2-n2c(C)nnc21`, the Potency is 7.69 µM (active). The same measure, in the same setting: with `COCC1(CO)C(=O)C2CCN1CC2` (stereo not given) the figure was 1.22 µM (active). The same measure, in the same setting: to `CC[C@@H]1[C@@H](C)O[C@@](O)([C@@H](C)[C@H](O)[C@H](C)[C@H]2OC(=O)C=CC=C[C@@H](C)[C@@H]([C@@H](C)[C@@H](O)[C@H](C)[C@@]3(O)C[C@H](O[C@H]4C[C@H](O)[C@H](O)[C@H](C)O4)[C@H](CC)[C@@H](C)O3)OC(=O)C=CC=C[C@@H]2C)C[C@H]1O[C@H]1C[C@H](O)[C@H](O)[C@H](C)O1` belongs 0.685 µM (active). For `NC1CC1c1ccccc1` (stereo not given), the “activity change, negative = cytotoxic” value was 4.55% (inactive). The same measure, in the same setting: to `CC(=O)N(C)c1cccc(-c2ccnc3c(C(=O)c4cccs4)cnn23)c1` belongs 7.24% (inactive). In the case of `CCCCCCCCCCCCCCCC[N+](C)(C)C`, the Potency is 15.5 µM (active).

`Cc1ccccc1-n1c(Cn2cnc3c(N)ncnc32)nc2cccc(C)c2c1=O`: the Potency was 3.85 µM (active). On the same count and under the same terms, to `NC1=NC(=O)N2CC12` (stereo not given) belongs 19.3 µM (active). For the molecule `Cc1ccccc1-n1c(Cn2ncc3c(N)ncnc32)nc2cccc(C)c2c1=O`, the Potency was 0.0086 µM (active). Take `Cc1ccc(Cl)c(O)c1`: the “activity change, negative = cytotoxic” value is 8.62% (inactive). For `CCO/N=C(\CC)C1=C(O)CC(c2c(C)cc(C)cc2C)CC1=O` (stereo not given), the “activity change, negative = cytotoxic” value is -4.45% [at 116 µM] (inactive). The same measure, in the same setting: with `C1=C2CCCN[C@H]2[C@@H]2C[C@H]1[C@@H]1CCCCN1C2` the figure was 8.8% (inactive). For `c1cc2ccc3cccc4ccc(c1)c2c34`, the “activity change, negative = cytotoxic” value was 12.3% [at 116 µM] (inactive).

Turning to `CC(C)[C@]12O[C@@H]1[C@@H]1O[C@]13[C@]1(O[C@H]1C[C@@H]1C4=C(CC[C@@]13C)C(=O)OC4)[C@H]2O`, the Potency was 0.001 µM (active).

Regarding `Nc1ccc(Sc2ccc(N)cc2)cc1`, the “activity change, negative = cytotoxic” value was -8.47% [at 116 µM] (inactive). Still for that read-out and setting: to `CC(O)CN1CCN(CC(=O)[O-])CCN(CC(=O)[O-])CCN(CC(=O)[O-])CC1.[Gd+3]` (stereo not given) belongs 9.41% (inactive); to `Fc1cc(Br)ccc1CBr`, 5.03% (inactive); to `C#CC1(O)CCC2C3CCC4=CC(=O)CCC4(C)C3CCC21C` (stereo not given), -1.51% (inactive). Regarding `CC=C(C)C(=O)O[C@H]1C(C)=C2[C@@H]3OC(=O)[C@@](C)(O)[C@@]3(O)[C@@H](OC(=O)CCC)C[C@](C)(OC(C)=O)[C@@H]2[C@@H]1OC(=O)CCCCCCC`, the Potency was 0.0172 µM (active). On the same count and under the same terms, with `CC1=C(O)C(=O)C=C2C1=CC=C1[C@@]2(C)CC[C@@]2(C)[C@@H]3C[C@](C)(C(=O)O)CC[C@]3(C)CC[C@]12C` the figure was 4.85 µM (active). `CCC(=O)OC1CCC2C3CCC4=CC(=O)CC[C@@]4(C)C3CC[C@]12C` (stereo not given in full): the “activity change, negative = cytotoxic” value is -4.51% (inactive).

Turning to `COC(=O)[C@@H](N)CCCN=C(N)N[N+](=O)[O-]`, the “activity change, negative = cytotoxic” value is 21.9% (inactive).

`CC1=C(C(=O)O)N2C(=O)[C@@H](N)[C@H]2SC1`: the “activity change, negative = cytotoxic” value is 18.5% [at 20.1 µM] (inactive). With `CCCN(CCC)c1c([N+](=O)[O-])cc(S(N)(=O)=O)cc1[N+](=O)[O-]`, the Potency was 31.7 µM (active). Consider `c1cc2c(cc1[C@H]1OC[C@H]3[C@H]1CO[C@H]3c1ccc3c(c1)OCO3)OCO2`, for which the “activity change, negative = cytotoxic” value is 2.64% (inactive). For `O=[N+]([O-])c1ccc([As](=O)(O)O)cc1`, the “activity change, negative = cytotoxic” value is 13.5% (inactive).

Turning to `COCCOCCO`, the “activity change, negative = cytotoxic” value is 36.3% [at 116 µM] (inactive). As to `CN[C@@H](C)[C@H](O)c1ccccc1`, the “activity change, negative = cytotoxic” value was -5.07% (inactive). On the same count and under the same terms, with `COc1ccc(CC2NCCc3cc(OC)c(OC)cc32)cc1OC` (stereo not given) the figure was -4.93% (inactive); with `O=S(=O)(O)C(F)(F)C(F)(F)C(F)(F)C(F)(F)F`, 15.4% [at 116 µM] (inactive). Consider `CN(C)[C@@H]1C(=O)C(C(N)=O)=C(O)[C@@]2(O)C(=O)C3=C(O)c4c(O)cccc4[C@@](C)(O)[C@H]3[C@H](O)[C@@H]12`, for which the “activity change, negative = cytotoxic” value was 2.53% (inactive). For `O=C(Nc1ccncc1)C(=O)c1cn(Cc2ccc(Cl)cc2)c2ccccc12`, the Potency is 0.217 µM (active).

Turning to `CCN(CC)C(=O)c1ccc(C2=CC3(CCNCC3)Oc3cccc(O)c32)cc1`, the “activity change, negative = cytotoxic” value was -7.99% (inactive). In the case of `COc1cc2cc(c1Cl)N(C)C(=O)C[C@H](OC(=O)C(C)C)[C@]1(C)O[C@H]1[C@H](C)[C@@H]1C[C@@](O)(NC(=O)O1)[C@H](OC)C=CC=C(C)C2`, the Potency is 3.85 µM (active). In the case of `O=C(O)COc1ccccc1`, the “activity change, negative = cytotoxic” value was 16.6% (inactive). The same measure, in the same setting: with `CC(=CCCC1=CCC(C2=CC(=O)OC2O)OC1O)CCC1=C(C)CCCC1(C)C` (stereo not given) the figure was -12.5% (inactive).

For `CC(Cc1ccc(O)cc1)NCC(O)c1cc(O)cc(O)c1` (stereo not given), the “activity change, negative = cytotoxic” value is 7.51% (inactive).

For `Oc1ccc2c3c1O[C@H]1[C@@H](O)C=C[C@H]4[C@@H](C2)NCC[C@@]341`, the “activity change, negative = cytotoxic” value is -1.16% [at 116 µM] (inactive).
